Assay results reported in the supplement of paper PMC6607015.
Counter-ions that a name gives are not always drawn.

Legend:
Details in all cases: compound concentration in added solution (µM; 5 µl added to 20 µl cells): 10; 18 h
[1] = tested on: A431; test: LBPA endosome anti-LBPA integrated intensity (sum per cell), Z-score; higher = more LBPA staining
Method in brief: (§1)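 Per-cell integrated LBPA or filipin intensity, whole-cell or within LBPA endosomes, is expressed as Z-scores normalised in AcuityXpress. HeLa MZ or A431 cells, 3,500 per well in 20 µl, sat on 5 µl of 10 µM compound solution in duplicate 384-well imaging plates for 18 h. They were then fixed in 4% PFA, stained, imaged in four 20× fields per well and segmented using MetaXpress.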

[2] = tested on: HeLa MZ; test: as above
Method in brief: as §1

[3] = tested on: A431; test: whole-cell filipin (free cholesterol) integrated intensity, Z-score; higher = more cholesterol staining
Method in brief: as §1

[4] = tested on: HeLa MZ; test: as above
Method in brief: as §1

[5] = tested on: A431; test: filipin (cholesterol) integrated intensity within LBPA endosomes, Z-score; higher = more cholesterol in LBPA endosomes
Method in brief: as §1

[6] = tested on: HeLa MZ; test: as above
Method in brief: as §1

| Structure (SMILES) | LBPA endosome anti-LBPA integrated intensity (z-score) [1] | LBPA endosome anti-LBPA integrated intensity (z-score) [2] | whole-cell filipin (z-score) [3] | whole-cell filipin (z-score) [4] | filipin (z-score) [5] | filipin (z-score) [6] |
| --- | --- | --- | --- | --- | --- | --- |
| C[C@@H]1CN([C@H]2CC[C@](C#N)(c3ccc(F)cc3)CC2)CC[C@]1(C(=O)O)c1ccccc1 [Levocabastine hydrochloride] | -0.412 | -0.243 | -0.194 | -0.189 | -0.388 | -0.461 |
| C[C@]12CCC(=O)C=C1CC[C@@H]1[C@@H]2C(=O)C[C@]2(C)C(=O)CC[C@@H]12 [Adrenosterone] | 0.667 | 1.59 | 1.61 | 2.01 | 1 | 0.731 |
| NC(=O)C[S+]([O-])C(c1ccccc1)c1ccccc1 (stereo unspecified) [Modafinil] | -0.574 | -0.833 | -0.743 | -0.382 | -0.532 | -0.453 |
| CC[C@@]1([C@@H]2O[C@@H]([C@H]3O[C@@](O)(CO)[C@H](C)C[C@@H]3C)C[C@@H]2C)CC[C@H]([C@]2(C)CC[C@]3(C[C@H](O)[C@@H](C)[C@@H]([C@@H](C)[C@@H](OC)[C@H](C)C(=O)O)O3)O2)O1 [Monensin sodium salt] |  | -0.505 |  | -1.99 |  | 0.206 |
| C[C@@]12N[C@@H](Cc3ccccc31)c1ccccc12 [(-)-MK 801 hydrogen maleate] | -0.405 | 0.615 | -0.428 | -0.298 | -0.407 | -0.347 |
| Cc1cc(C(C#N)c2ccc(Cl)cc2)c(Cl)cc1NC(=O)c1cc(I)cc(I)c1O (stereo unspecified) [Closantel] | -0.54 | -1 | -0.93 | -0.632 | -0.512 | -0.663 |
| CCC1(c2cccc(O)c2)CCCCN(C)C1 (stereo unspecified) [Meptazinol hydrochloride] | -0.527 | -0.173 | 0.166 | -0.306 | -0.402 | -0.0124 |
| Fc1ccc(C(OCCN2CCN(CCCc3ccccc3)CC2)c2ccc(F)cc2)cc1 | 3.21 |  | 1.65 |  | 2.65 |  |
| O=c1[nH]c2ccccc2n1CCCN1CCC(n2c(=O)[nH]c3cc(Cl)ccc32)CC1 [Domperidone] | 2.25 | 1.92 | 2.16 | 2.38 | 2.09 | 2.01 |
| O=C(O)CCCc1ccc(N(CCCl)CCCl)cc1 [Chlorambucil] | -0.184 | 1.86 | 1.33 | 2.72 | -0.393 | -0.471 |
| CN1[C@@H]2C[C@@H](OC(=O)[C@H](CO)c3ccccc3)C[C@H]1[C@@H]1O[C@@H]12 [Scopolamine hydrochloride] | -0.422 | -0.0951 | -0.247 | 0.118 | -0.45 | -0.0653 |
| O=C1CC[C@@]2(O)[C@H]3Cc4ccc(O)c5c4[C@@]2(CCN3CC2CC2)[C@H]1O5 [Naltrexone hydrochloride dihydrate] | -0.577 | -0.427 | -0.831 | -1 | -0.48 | -0.466 |
| COc1ccc(C(CN(C)C)C2(O)CCCCC2)cc1 (stereo unspecified) [Venlafaxine] | -0.375 | 0.627 | -0.148 | -0.294 | -0.383 | -0.283 |
| CCC1(CC)C(=O)C=CNC1=O [Pyrithyldione] | -0.626 | -1.42 | -0.51 | -0.44 | -0.527 | -0.593 |
| CNC(=O)Oc1ccc2c(c1)[C@]1(C)CCN(C)[C@@H]1N2C [Eserine sulfate, physostigmine sulfate] | -0.59 | -0.404 | -0.783 | -0.229 | -0.479 | -0.36 |
| O=[N+]([O-])c1cc([As](=O)(O)O)ccc1O [Roxarsone] | -0.422 | -1.01 | 0.39 | 0.562 | -0.281 | -0.327 |
| S=C(NC1CCCCC1)N1CCC(c2cnc[nH]2)CC1 [Thioperamide maleate] | 2.17 | 2.24 | -0.0418 | 0.0454 | 0.0582 | 0.431 |
| COc1ccc(CCN2CCC(Nc3nc4ccccc4n3Cc3ccc(F)cc3)CC2)cc1 [Astemizole] |  | -0.627 |  | -1.11 |  | 2.12 |
| C=C1[C@@H]2CC[C@H]3[C@]4(C)C[C@H](O[C@@H]5O[C@H](CO)[C@@H](OS(=O)(=O)O)[C@H](OS(=O)(=O)O)[C@H]5OC(=O)CC(C)C)C[C@@H](C(=O)O)[C@H]4CC[C@]3(C2)[C@@H]1O [Atractyloside potassium salt] | -0.439 | -0.0672 | -0.293 | -0.252 | -0.383 | -0.47 |
| C[N+](C)(C)CCCCCCCCCC[N+](C)(C)C [Decamethonium bromide] | -0.547 | -1.08 | 0.0371 | 0.872 | -0.372 | -0.446 |
